PGC1a acetyl inh = inhibitors of PGC1a acetylation signal, primary screen, cell-based, U2OS, AlphaScreen, inhibitor mode; AID 651687, 2012; 0.17% of 350,000 active; inhibition, % at 15.6 µM; AlphaScreen anti-acetyl-lysine; with virally co-expressed GCN5 acetyltransferase;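 active = every replicate shows inhibition of at least 40%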
EWS-Fli inh = EWS/Fli-driven NR0B1 reporter inhibitors, primary screen, A673 cells, NR0B1 luciferase, luminescence, MLPCN library; 0.67% of 350,000 active; inhibition, % at 12.6 µM; AID 651661, 2012; viability-normalised;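 active = mean inhibition of at least 50% after viability correction, with every replicate also passing that limit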;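 note: firefly luciferase signal divided by Alamar Blue viability fluorescence both relative to DMSO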
rRNA inh HTS = reduced GFP signal of wild-type E. coli, primary screen, bacterial rRNA inhibitor project, GFP/RFP fluorescence, OD600, single point; E. coli WT GFP vs humanized-ribosome RFP mutants, 24 h; active compounds read low; DMSO median 0, no signal -100; GFP signal change (wild-type ribosome), % (concentration not given with the values); 1.6% of 350,000 active;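 active = significant combined selectivity score with lowered wild-type GFP, culture density cut under 30%, mutant RFP and density less affected; inactive = any of these conditions unmet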
SIRT5 inh = SIRT5 desuccinylase inhibitors, primary screen, biochemical, fluorescence imaging, single point, set 5. inhibition, % at 15 µM. Purified SirT5, succinyl-peptide AMC, trypsin-coupled fluorescence. NAD-dependent protein deacylase sirtuin-5, mitochondrial (Homo sapiens), Q9NXA8. AID 652115, 2013. 1.1% of 330,000 active; in the data active = inhibition above about 15%
Target sequence (Q9NXA8 whole entry, looked up): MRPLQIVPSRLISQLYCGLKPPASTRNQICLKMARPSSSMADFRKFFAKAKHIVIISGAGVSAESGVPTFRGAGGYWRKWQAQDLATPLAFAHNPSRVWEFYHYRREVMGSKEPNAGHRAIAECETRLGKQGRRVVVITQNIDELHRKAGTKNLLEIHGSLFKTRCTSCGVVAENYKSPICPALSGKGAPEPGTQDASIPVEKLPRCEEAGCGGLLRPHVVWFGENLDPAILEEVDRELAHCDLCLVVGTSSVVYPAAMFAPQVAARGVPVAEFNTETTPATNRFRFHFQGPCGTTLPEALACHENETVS
PAX8 inh HTS = inhibitors of PAX8-driven TPO luciferase reporter, primary screen, RMG-I cells, single concentration. 1.2% of 360,000 active. inhibition, % at 12.6 µM. AID 652154, 2013. SteadyGlo, 24 h;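 active = mean replicate inhibition at least 60% with every replicate also reaching 60%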;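 note: luciferase light reporting Pax8 driven TPO promoter activity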
LGR2 antag = inhibitors of bursicon-induced LGR2 CRE-luciferase signal, primary screen, cell-based, HEK293, CRE-luciferase reporter, bursicon stimulation | Drosophila bursicon receptor LGR2 (rickets) | bursicon-stimulated, 4 h | inhibition, % at 9.99 µM | 0.35% of 380,000 active;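 active = drop in luminescence signal, shown as inhibition above about 50% in the replicate tests, limit read from the data, passing the limit was not always enough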;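 note: agonist challenge used bursicon conditioned medium at about half maximal strength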
A number is an active result; . = inactive; / = no result given. Compounds with a hit are over-represented: about 3.4% of the library has one in this group of screens.

SMILES | PGC1a acetyl inh | EWS-Fli inh | rRNA inh HTS | SIRT5 inh | PAX8 inh HTS | LGR2 antag
C[C@H]1CN([C@@H](C)CO)C(=O)c2cc(NS(=O)(=O)c3cccs3)ccc2O[C@@H]1CN(C)Cc1ccc(C(F)(F)F)cc1 | . | . | . | . | . | .
C/C(=N\NC(=O)CCC(=O)O)c1c(-c2ccccc2)c2cc(Br)ccc2[nH]c1=O | . | . | . | / | . | .
COc1ccc(/C=N/NC(=O)CCn2cnc(-c3ccccc3)c2-c2ccccc2)cc1OC | . | 54 | / | . | . | .
C[C@@H]1CCCCO[C@@H](CN(C)C(=O)Nc2ccc(C(F)(F)F)cc2)[C@H](C)CN([C@H](C)CO)C(=O)c2cc(NS(=O)(=O)c3ccc(Cl)cc3)ccc2O1 | . | . | . | . | 88.5 | .
O=C1/C(=C/c2cccs2)SC(=S)N1NS(=O)(=O)c1ccccc1 | . | . | -27 | . | . | .
COc1ccccc1CNc1ccc(Br)cn1 | . | . | -29.5 | . | . | .
C[C@@H]1CCCCO[C@@H](CN(C)Cc2ccc(C(=O)Nc3ccccc3N)cc2)[C@@H](C)CN([C@H](C)CO)C(=O)c2cc(NC(=O)C3CCCCC3)ccc2O1 | / | / | . | / | / | .
CCCn1c(SCC(=O)N2CCCC(C)C2)nnc1-c1ccccn1 (stereo not drawn) | / | . | . | 24.5 | . | .
O=C(N[C@@H]1CC[C@@H](CCn2cc(-c3cccnc3)nn2)O[C@@H]1CO)c1ccccc1F | . | . | . | . | . | .
Cc1cccc(-c2ccc([C@@H]3[C@H](CO)N4C(=O)CN(C(=O)c5cnccn5)C[C@@H]34)cc2)c1 | / | / | . | / | / | /
Nc1nc(N)c2cc(S(=O)(=O)c3cccc(C(F)(F)F)c3)ccc2n1 | . | . | . | . | . | .
COc1ccc(NC(=O)Nc2ccc3c(c2)C(=O)N([C@@H](C)CO)C[C@H](C)[C@H](CN(C)Cc2ccccc2)OCCCC[C@@H](C)O3)cc1 | . | . | . | . | . | .
C[C@H](O)[C@@H]1CN2CCc3c([nH]c4c(-c5ccccc5)cccc34)[C@@H]2C[C@@H]1N(C)C(=O)Nc1ccccc1 | / | . | . | . | . | .
CC(C)NC(=O)N[C@H]1CC[C@H](CC(=O)NCc2ccc(Oc3ccccc3)cc2)O[C@H]1CO | . | . | . | . | . | .
CCCC#Cc1cnc2c(c1)C(=O)N([C@@H](C)CO)C[C@H](C)[C@H](CN(C)Cc1ccncc1)O2 | . | . | . | . | . | .
C[C@H](CO)N1C[C@H](C)[C@@H](CN(C)CC2CC2)Oc2c(NC(=O)CCC(F)(F)F)cccc2C1=O | / | / | . | / | / | /
CO[C@H]1CN(C)C(=O)c2ccc(NC(C)=O)cc2OC[C@H](C)N(Cc2cncnc2)C[C@H]1C | . | . | . | / | / | .
CC(C)Oc1ccc(C(=O)NC(=S)Nc2ccc(Cl)c(C(=O)O)c2)cc1 | . | . | -21 | . | . | .
CCOC(=O)N1CCN(C(=O)/C(=C/c2cccs2)NC(=O)c2cccs2)CC1 | . | . | . | 17.4 | . | .
CC(C)c1ccc(-c2csc3ncnc(N4CCN(C)CC4)c23)cc1 | . | . | -27.7 | . | . | .
CCOC(=O)C(C)(C)NS(=O)(=O)c1ccc(Cl)c([N+](=O)[O-])c1 | . | . | / | . | . | .
CCOc1ccc(S(=O)(=O)N2CCCC(C(=O)NCc3ccco3)C2)cc1 (stereo not drawn) | / | / | . | . | . | .
O=C(Nc1ccccc1Cl)N1C[C@H]2[C@@H](c3ccccc31)[C@H](CO)N2Cc1ccccc1 | . | . | -23 | . | . | .
Cc1ccccc1-c1ccc([C@H]2[C@@H](CO)N3CCCCN(C(=O)Nc4ccccc4)C[C@@H]23)cc1 | . | . | . | . | . | .
C[C@@H]1CN([C@H](C)CO)S(=O)(=O)c2ccc(C#CC3(O)CCCC3)cc2O[C@@H]1CN(C)C(=O)Cc1cccnc1 | . | . | . | . | . | .
Oc1ccc2ccccc2c1-c1sc(Nc2ccccc2)n[n+]1-c1ccc(F)cc1 | / | . | . | / | . | /

High-throughput results as filed in PubChem.
